Assay outcomes as filed in PubChem BioAssay.
HT1080 IDH1KD tx – kills HT-1080 cells with IDH1 knockdown; Potency, µM (doses to about 46.1 µM), for inactives: at the top dose activity, negative = toxicity, hits mostly cytotoxic; 2% of 360,000 active; HT-1080 IDH1 knockdown viability, ATP luminescence, 48 h;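 note: 0% = DMSO wells and -100% = cell-free medium wells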
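In this qHTS, HT-1080 cells depleted of IDH1 are exposed for 48 h at 37 °C to compound titrations. Toxicity is scored from CellTiter-Glo luminescence, with DMSO as full viability and medium alone as none.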
KB-V1 MDR tox – KB-V1 MDR subline cytotoxicity. 3.4% of 400,000 active. Potency, µM (doses to about 46.1 µM), actives largely listed as cytotoxic. KB-V1 MDR cells viability, CellTiter-Glo, 72 h. AID 1347076; note: % is set by controls: 0 for no effect and ±100 for the full control effect; nearly all actives have a fitted effect of over 60% in size
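Cytotoxicity toward P-gp-expressing KB-V1 cells was determined as loss of CellTiter-Glo luminescence after 72 h at 37 degrees C. Compounds were tested in quantitative HTS format across a concentration range, with curves fitted to normalized data.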
HT1080NT lethal – kills 2HG-producing HT-1080-NT fibrosarcoma cells. Potency, µM (series often up to 46.1 µM), for inactives: top-dose activity, negative = less viability, most hits filed as cytotoxic. HT-1080-NT fibrosarcoma viability, CellTiter-Glo ATP luminescence, 48 h. 1.6% of 360,000 active;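 note: NT is the 2HG producing partner of a matched IDH1 knockdown line; 0% = DMSO-treated cells and -100% = media-only wells without cells; nearly all actives have a fitted effect of over 55% in size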
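HT-1080-NT; 750 cells/well; 5% FBS RPMI; 48 h compound, 37 degrees C; CellTiter-Glo luminescence; curve fitting and curve-class assignment.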
KB-3-1 tox – KB-3-1 parental cell cytotoxicity | KB-3-1 viability, CellTiter-Glo ATP luminescence, 72 h | 1.4% of 400,000 active | Potency, µM (top dose mostly 46.1 µM), actives largely listed as cytotoxic; note: % is set by controls: 0 for no effect and ±100 for the full control effect; nearly all actives have a fitted effect of over 60% in size
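Here the drug-naive KB-3-1 line serves as comparator for MDR sub-line selectivity; cells received compound titrations, 72 h at 37 °C, then CellTiter-Glo readout.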
ATXN2 expr inh – ATXN2 expression inhibition | 0.72% of 360,000 active | HEK-293 ATXN2-luciferase reporter, luminescence, 24 h | Potency, µM (doses to about 57 µM), for the others: top-dose activity change, negative = inhibition, most hits filed as inhibitors | AID 1745845; note: % is set by controls: 0 for no effect and ±100 for the full control effect; nearly all actives have a fitted effect of over 55% in size
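ATXN2-luciferase reporter cells (luciferase flanked by upstream and downstream ATXN2 gene portions) were treated 24 h at 37 °C with compounds at up to 57 uM. SteadyGlo luminescence gave expression; GF-AFC fluorescence gave viability.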
S2 tox – reduces viability in counter-screen for ATXN expression inhibitors | S2 cells (HEK-293 line with an ATXN2-luciferase reporter) viability, CellTiter-Fluor protease fluorescence, 24 h | Potency, µM (titrated, usually from 56.7 µM), usual class: cytotoxic | 0.49% of 400,000 active | AID 651635; note: nearly all actives have a fitted effect of over 40% in size
Numbers without * were called inactive; i = inactive; ? = inconclusive; . = no result shown; [ ] = dose if it differs, or a comment. Compounds with a hit are over-represented: about 6.2% of the library has one in this group of screens. Calls come from the whole dose curve; as a rule, active = well fitted curve in the direction sought with a large enough effect; inconclusive = small, poorly fitted or top-dose-only effect, or another doubt; inactive = no such curve, though single readings can be large; an effect the other way counts as inactive or inconclusive. Potency is the fitted concentration of half-maximal effect.

SMILES	HT1080 IDH1KD tx	KB-V1 MDR tox	HT1080NT lethal	KB-3-1 tox	ATXN2 expr inh	S2 tox
CN(C)CCNC(=O)c1ccc(COc2ccc(Cl)cc2Cl)cc1	?	18µM*	10µM*	?	?	?
CCOc1ccc(C2=NC(c3cccs3)=Nc3ccc(C(C)C)cc3N2)cc1	.	i	.	i	59%	i
CC(=O)c1ccc(Nc2nc(C)cc(C)n2)cc1	20%	i	17%	i	27%	i
CCOC(=O)c1c(NC(=O)/C=C/c2ccc3c(c2)OCO3)sc(C)c1CC	-6%	i	-2%	21µM*	-18%	i
O=C(CSc1nnc(CNC(=O)c2c(F)cccc2F)o1)NCc1ccc2c(c1)OCO2	8%	i	2%	i	.	i
Cn1cccc1C(=O)N1CCN(c2cccc(C(F)(F)F)c2)CC1	10%	15µM*	4%	i	-17%	?
Cc1ccc(C)c(Nc2nc(NCc3ccco3)nc3nccnc23)c1	.	i	.	i	.	.
COCC(=O)Nc1cc(C(=O)N2CCSCC2)cc2nc(-c3ccccc3)n(C)c12	.	.	.	.	.	i
CC(C)(C)NC(=O)C(c1ccnc2ccccc12)n1c(=O)c(-c2cc3ccccc3[nH]2)nc2ccccc21 (centres undefined)	23µM*	?	21µM*	?	.	.
Cc1cc(NC(=O)CSc2nccn2-c2cccc(C)c2C)no1	?	10µM*	?	?	?	i
COc1ccc(CN(CC2CCCO2)C(=O)CN2C(=O)C(C)Oc3ccc(C)cc32)cc1OC (centres undefined)	-5%	?	-2%	i	-5%	i
O=C(CNC(=O)c1cccc(S(=O)(=O)N2CCc3ccccc32)c1)Nc1ccc(F)c(F)c1F	?	?	-18%	i	45%	?
CCOC(=O)c1ccccc1NC(=O)N1CCCN(S(=O)(=O)c2ccc3c(ccn3CC)c2)CC1	.	15µM*	.	?	-4%	?
CN1CCN(C2Cc3cc(Cl)ccc3Sc3cc(F)ccc32)CC1 (centres undefined)	?	18µM*	?	18µM*	?	?
COc1ccccc1NC(=O)C(Cc1ccccc1)NS(=O)(=O)c1cccc2nsnc12 (centres undefined)	.	i	.	i	-5%	i
CCC(C)(C)C1CCC2(CC1)NC(=O)N(CC(=O)NCCc1c[nH]c3ccccc13)C2=O (centres undefined)	-14%	21µM*	-2%	?	11%	i
CCc1ccccc1OCC(=O)N(CC)CC(=O)NCc1ccc(F)cc1	-1%	i	-4%	i	.	i
CCSC1=C(C#N)C(c2ccccc2Cl)C(C(=O)c2cccs2)C(O)(C(F)(F)F)N1 (centres undefined)	?	?	?	?	-1%	i
O=C1c2cccc3cccc(c23)C(=O)N1CC1CCN(CC(O)COCc2ccc3c(c2)OCO3)CC1 (centres undefined)	21µM*	?	21µM*	?	-28%	?
COc1ccccc1NS(=O)(=O)c1ccc(N/N=C(\C)C(C)C)c([N+](=O)[O-])c1	-8%	12µM*	-4%	?	-14%	i
CN1CCC(CNc2ccc3ncc(-c4cccc(OC(F)(F)F)c4)n3n2)CC1	.	.	.	.	24µM*	.
Cc1nn(C(C)(C)C)c(OC(=O)c2ccc3c(c2)OCO3)c1Sc1ccccc1	?	i	-23%	i	-16%	i
COCCNC(=O)c1sc2nc(-c3ccccc3)cn2c1C	16%	13µM*	11%	i	30%	i
CN(CC(=O)Nc1cccc(F)c1)C(=O)c1ccc2c(c1)CC(c1ccccc1)OC2=O (centres undefined)	16µM*	?	?	18µM*	-37%	?
Brc1ccc(CSc2ccc3nnc(-c4cccnc4)n3n2)cc1	?	9.2µM*	?	i	2%	i
SMILES	HT1080 IDH1KD tx	KB-V1 MDR tox	HT1080NT lethal	KB-3-1 tox	ATXN2 expr inh	S2 tox
CCCCC(=O)OCc1cc(=O)n2nc(C3CCCCC3)sc2n1	.	i	.	i	5%	i
COc1ccc(OC)c(-c2cc(C(=O)NCc3cccs3)no2)c1	?	16µM*	-27%	i	7%	i
COc1ccc(OC)c(S(=O)(=O)ON2C(=O)c3ccccc3C2=O)c1	4.1µM*	i	?	?	-18%	?
C/C=C(/CC[C@@H](C)[C@H]1CC[C@H]2C3=CC[C@H]4[C@H](C)[C@@H](O)CC[C@]4(C)[C@H]3CC[C@]12C)C(C)C	.	.	.	.	.	i
CCOC(=O)C1C(=O)NC(SC)=C(C#N)C1c1ccccc1F (centres undefined)	1%	15µM*	8%	i	0%	i
Cc1ccc(-c2nn(-c3ccccc3)cc2C=C2C(=O)CC(C)(C)CC2=O)cc1	?	18µM*	-29%	?	-25%	?
CC(=O)C1=C(C)OC(N)=C(C#N)C1c1cccc([N+](=O)[O-])c1 (centres undefined)	-9%	i	-3%	i	-16%	i
COc1cccc(NC(=O)CSc2nc(=O)n(Cc3ccco3)c3c2CCC3)c1	.	i	.	i	-15%	i
CCC(C)NCCOCCOc1cc(C)c(Cl)c(C)c1 (centres undefined)	21µM*	?	21µM*	?	?	i
Cc1cc(NC(=O)CN(c2cccc(C)c2C)S(=O)(=O)c2ccccc2)ccc1Br	.	i	.	i	-26%	i
Cc1ccc2nc3c(c(Nc4cccc(O)c4)c2c1)CCC3	?	?	18µM*	?	-21%	?
O=C(Cn1c(=O)n(Cc2nc(-c3ccccc3)no2)c(=O)c2ccccc21)Nc1cccc(Cl)c1	.	i	.	i	.	.
COc1ccc(OC)c(Nc2cc3ccccc3c(=O)[nH]2)c1	18µM*	23µM*	?	4.1µM*	-13%	i
O=C(Nc1nnc(CSCc2ccc(Cl)cc2)s1)c1cccc([N+](=O)[O-])c1	6%	i	3%	i	-19%	i
